Test results published in PubChem BioAssay AID1159580 (chemical genetic matrix, 2015).
“And” between values parts separate entries of the source, which are not always exact repeats. Equal values may be shown once. Hit rate of the full screen: of about 5,500 compounds, about 2,000 (36%) were called active. Roughly 18% stayed inconclusive and do not appear here. Rule as the data show it: active = normalized growth mostly below about 0.91 (no sharp cut-off); inconclusive = no clear call, values can overlap the other calls; inactive = mostly above about 0.92. The list shows a part of the results.

Assay: chemical genetic growth profiling, strain panel (AID 1159580);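 also: tested at 20 µM; growth read once vehicle control cultures reached saturation at 30 °C; 1 = growth at the plate median or of vehicle wells; lower values mean less growth of the strain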
Conditions: S. cerevisiae deletion strains, growth OD

Measured: normalized growth

CS(=O)(=O)OCCCCOS(C)(=O)=O
inactive: locus YAL013W, strain DEP1, hits give low values 0.954 | locus YAL021C, strain ccr4, hits give low values 0.999 | locus YAL026C, strain drs2, hits give low values 1.02 | locus YAL030W, strain snc1, hits give low values 1.03 | locus YBL061C, strain skt5, hits give low values 1.01 | locus YBR021W, strain FUR4, hits give low values 1.01 | locus YBR023C, strain chs3, hits give low values 1.01 | locus YBR171W, strain sec66, hits give low values 1.03 | locus YBR229C, strain ROT2, hits give low values 0.994 | locus YBR231C, strain swc5, hits give low values 0.993 | locus YBR279W, strain paf1, hits give low values 1.01 | locus YCL011C, strain gbp2, hits give low values 1.04 | locus YCL016C, strain dcc1, hits give low values 1.05 | locus YCL029C, strain bik1, hits give low values 0.956 | locus YCL069W, strain vba3, hits give low values 1.03 | locus YCR088W, strain abp1, hits give low values 1.02 | locus YDL005C, strain med2, hits give low values 1.01 | locus YDL035C, strain GPR1, hits give low values 1.02 | locus YDL040C, strain nat1, hits give low values 1 | locus YDL074C, strain BRE1, hits give low values 0.901 | locus YDL101C, strain DUN1, hits give low values 0.948 | locus YDL185W, strain tfp1, hits give low values 0.918 | locus YDL192W, strain arf1, hits give low values 0.942 | locus YDR001C, strain nth1, hits give low values 1.01 | locus YDR069C, strain doa4, hits give low values 1.02 | locus YDR101C, strain arx1, hits give low values 0.961 | locus YDR137W, strain rgp1, hits give low values 1.03 | locus YDR159W, strain sac3, hits give low values 0.996 | locus YDR162C, strain NBP2, hits give low values 0.961 | locus YDR195W, strain ref2 0.973 | locus YDR297W, strain sur2, hits give low values 1.05 | locus YDR318W, strain mcm21, hits give low values 0.962 | locus YDR334W, strain swr1, hits give low values 1.01 | locus YDR335W, strain msn5, hits give low values 1.04 | locus YDR388W, hits give low values 0.963 | locus YDR392W, strain spt3, hits give low values 1.04 | locus YDR502C, strain sam2, hits give low values 0.973 | locus YEL003W, strain gim4, hits give low values 1.03 | locus YEL037C, strain rad23, hits give low values 1.02 | locus YEL061C, strain CIN8 (second series), hits give low values 1.01 | locus YEL061C, strain CIN8, hits give low values 0.979 | locus YER015W, strain faa2, hits give low values 0.998 | locus YER016W, strain bim1, hits give low values 1.03 | locus YER110C, hits give low values 0.93 | locus YER111C, strain swi4, hits give low values 1.02 | locus YER155C, strain BEM2 (second series), hits give low values 1.02 | locus YER155C, strain BEM2, hits give low values 1 | locus YER167W, strain BCK2, hits give low values 1.01 | locus YFR010W, strain ubp6, hits give low values 0.996 | locus YGL078C, strain dbp3, hits give low values 0.987 | locus YGL086W, strain mad1, hits give low values 0.954 | locus YGL167C, strain pmr1, hits give low values 1.05 | locus YGL173C, strain kem1, hits give low values 1.01 | locus YGL227W, strain vid30, hits give low values 1.02 | locus YGL240W, strain doc1, hits give low values 1.05 | locus YGL248W, strain PDE1, hits give low values 0.95 | locus YGL253W, strain hxk2, hits give low values 1.03 | locus YGR078C, strain PAC10, hits give low values 0.935 | locus YGR135W, strain pre9, hits give low values 0.934 | locus YGR252W, strain gcn5, hits give low values 0.861 | locus YHR013C, strain ard1, hits give low values 1.09 | locus YHR027C, strain rpn1, hits give low values 1 | locus YHR030C, strain SLT2, hits give low values 0.979 and 1 | locus YHR079C, strain IRE1 (second series), hits give low values 0.952 | locus YHR079C, strain IRE1, hits give low values 0.994 | locus YHR094C, strain hxt1, hits give low values 0.981 | locus YHR129C, strain ARP1, hits give low values 0.969 | locus YHR142W, strain chs7, hits give low values 1.07 | locus YHR200W, strain rpn10, hits give low values 0.948 | locus YIL066C, strain RNR3, hits give low values 1 | locus YIL073C, strain SPO22, hits give low values 0.907 | locus YIL125W, strain kgd1, hits give low values 0.981 | locus YIR030C, strain dcg1, hits give low values 0.962 | locus YJL092W, strain hpr5, hits give low values 1.03 | locus YJL095W, strain BCK1 (second series), hits give low values 1.05 | locus YJL095W, strain BCK1, hits give low values 0.833 and 0.987 | locus YJL115W, strain asf1, hits give low values 1.01 | locus YJL129C, strain trk1, hits give low values 0.999 | locus YJL134W, strain LCB3, hits give low values 0.986 | locus YJL154C, strain vps35, hits give low values 1.02 | locus YJL166W, strain qcr8, hits give low values 1.01 | locus YJL168C, strain set2, hits give low values 0.955 | locus YJL187C, strain SWE1 (second series), hits give low values 0.933 | locus YJL187C, strain SWE1, hits give low values 1.03 | locus YJR043C, strain POL32, hits give low values 1.01 | locus YJR066W, strain TOR1, hits give low values 0.985 | locus YKL009W, strain mrt4, hits give low values 0.967 | locus YKL068W, hits give low values 0.99 | locus YKL085W, strain MDH1 (second series), hits give low values 0.975 | locus YKL085W, strain MDH1, hits give low values 0.975 | locus YKL160W, strain elf1, hits give low values 1.05 | locus YKL190W, strain CNB1, hits give low values 0.977 | locus YKR026C, strain gcn3, hits give low values 1.02 | locus YKR091W, strain srl3, hits give low values 1.03 | locus YLL001W, strain dnm1, hits give low values 1.03 | locus YLL026W, hits give low values 1.03 | locus YLL041C, strain sdh2, hits give low values 1.02 | locus YLR027C, strain aat2, hits give low values 1.04 | locus YLR039C, strain RIC1, hits give low values 0.985 | locus YLR058C, strain SHM2, hits give low values 0.969 | locus YLR102C, strain apc9, hits give low values 0.972 | locus YLR113W, strain HOG1, hits give low values 0.961 | locus YLR221C, strain rsa3, hits give low values 1.07 | locus YLR258W, strain gsy2, hits give low values 1.07 | locus YLR262C, strain YPT6 (second series), hits give low values 1.04 | locus YLR262C, strain YPT6, hits give low values 1.02 | locus YLR268W, strain sec22, hits give low values 0.95 | locus YLR320W, strain mms22, hits give low values 0.999 | locus YLR330W, strain CHS5, hits give low values 0.957 | locus YLR342W, strain FKS1 (second series), hits give low values 1.08 | locus YLR342W, strain FKS1, hits give low values 1.02 | locus YLR357W, strain rsc2, hits give low values 1.05 | locus YLR370C, strain arc18, hits give low values 1.03 | locus YLR371W, strain rom2, hits give low values 0.939 | locus YLR384C, strain iki3, hits give low values 1.01 | locus YLR418C, strain cdc73, hits give low values 0.872 | locus YML016C, strain PPZ1, hits give low values 0.981 | locus YML032C, strain rad52, hits give low values 0.97 | locus YML120C, strain ndi1, hits give low values 1.03 | locus YML124C, strain tub3, hits give low values 0.967 | locus YMR058W, strain fet3, hits give low values 1.01 | locus YMR078C, strain ctf18, hits give low values 0.942 | locus YMR125W, strain sto1, hits give low values 1.03 | locus YMR129W, hits give low values 1.02 | locus YMR205C, strain PFK2, hits give low values 1.01 | locus YMR223W, strain ubp8, hits give low values 0.934 | locus YMR231W, strain pep5, hits give low values 1.02 | locus YMR307W, strain GAS1, hits give low values 0.984 | locus YNL067W, strain RPL9B, hits give low values 0.928 | locus YNL071W, strain lat1, hits give low values 1.01 | locus YNL128W, strain TEP1, hits give low values 0.909 | locus YNL153C, strain GIM3, hits give low values 0.938 | locus YNL183C, strain NPR1, hits give low values 0.932 | locus YNL209W, strain ssb2, hits give low values 1.01 | locus YNL233W, strain BNI4, hits give low values 0.889 | locus YNL248C, strain rpa49, hits give low values 1.06 | locus YNL250W, strain rad50, hits give low values 0.964 | locus YNL271C, strain bni1, hits give low values 0.955 | locus YNL298W, strain CLA4, hits give low values 0.979 | locus YNL307C, strain MCK1, hits give low values 0.963 | locus YNL322C, strain KRE1 (second series), hits give low values 1.04 | locus YNR049C, strain mso1, hits give low values 1.02 | locus YOL006C, strain TOP1, hits give low values 0.696 | locus YOL012C, strain htz1 0.364 | locus YOL147C, strain pex11, hits give low values 0.972 | locus YOR001W, strain rrp6, hits give low values 1.03 | locus YOR061W, strain CKA2, hits give low values 0.987 | locus YOR069W, strain VPS5, hits give low values 0.986 | locus YOR070C, strain gyp1, hits give low values 1.01 | locus YOR080W, strain dia2, hits give low values 1.05 | locus YOR083W, strain WHI5, hits give low values 1.05 | locus YOR106W, strain vam3, hits give low values 1.03 | locus YOR136W, strain idh2, hits give low values 0.977 | locus YOR144C, strain elg1, hits give low values 0.984 | locus YOR184W, strain ser1, hits give low values 0.989 | locus YOR231W, strain MKK1, hits give low values 1 | locus YOR265W, strain rbl2, hits give low values 1.01 | locus YOR270C, strain vph1, hits give low values 1.07 | locus YOR290C, strain snf2, hits give low values 1.06 | locus YOR316C, strain cot1, hits give low values 0.972 | locus YPL051W, strain arl3, hits give low values 1.02 | locus YPL078C, strain atp4, hits give low values 1.02 | locus YPL106C, strain sse1, hits give low values 1.05 | locus YPL240C, strain hsp82, hits give low values 1.02 | locus YPL256C, strain CLN2, hits give low values 0.99 | locus YPR119W, strain clb2, hits give low values 0.951 | locus YPR141C, strain kar3, hits give low values 0.957 | locus YPR163C, strain tif3, hits give low values 0.962 | locus YPR167C, strain met16, hits give low values 0.975 | strain wtn01, hits give low values 0.953
active: locus YBR009C, strain hhf1, hits give low values 1.11 [resistant] | locus YJL164C, strain tpk1, hits give low values 1.09 [resistant] | locus YKR001C, strain vps1, hits give low values 0.89 | locus YNR052C, strain pop2, hits give low values 0.908
